IL1B secr inh: inflammasome signaling inhibition, IL-1 beta readout. THP-1 LPS/ATP IL-1B secretion, AlphaLISA, 16 h; stronger effect = lower value. activity change, % at 57.5 µM. 360,000 tested, 4.7% active. AID 743279; in the data active = activity change below about -50%; inconclusive = mostly about -30% to -49%
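THP-1 cells pretreated 1 hr with compounds (up to 57.5 uM final), then stimulated with LPS (250 ng/mL final) plus ATP (1.25 mM final); secreted IL-1B measured by AlphaLISA after 16 hr, decreased signal indicating inhibition.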
HT1080 IDH1KD tx: HT-1080 IDH1 knockdown cell toxicity (counter line). HT-1080 IDH1 knockdown viability, ATP luminescence, 48 h. Potency, µM (titrated, usually from 46.1 µM), without a hit: top-dose activity, negative = toxicity, most hits filed as cytotoxic. 360,000 tested, 2% active. AID 686971;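 note: potency is the fitted concentration of half-maximal effect; 0% = DMSO wells and -100% = cell-free medium wells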
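Cytotoxicity counter-line: IDH1KD HT-1080, 48 h, CellTiter-Glo. Curves classed by r2, magnitude and activity.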
ELG1 repair inh: inhibitors of ELG1-dependent DNA repair in HEK293T cells. HEK293T ELG1-luciferase reporter, luminescence, 16 h; DNA damage induced by 5-fluorouridine. Potency, µM (top dose mostly 46.1 µM), for inactives: at the top dose activity change, negative = inhibition, actives largely listed as inhibitors. 330,000 tested, 2.3% active. AID 504467; note: potency is the fitted concentration of half-maximal effect; nearly all actives have a fitted effect of over 55% in size
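Quantitative HTS, concentration-response format. 2,000 cells/well co-treated with 5-fluorouridine and compound, 16 hr in 5% CO2 at 37 °C; ONE-Glo luminescence read after 30 min.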
DT40 TDP1 no CPT: qHTS for Inhibitors of human tyrosyl-DNA phosphodiesterase 1 (TDP1): qHTS in cells in absence of CPT; 420,000 tested, 15% active; AID 686978, 2013; DT40 Tdp1-/- hTDP1 cells, no CPT, ATP luminescence, 48 h; Potency, µM (top dose mostly 46.2 µM), without a hit: top-dose activity change, negative = growth inhibition, actives largely listed as inhibitors; note: potency is the fitted concentration of half-maximal effect; nearly all actives have a fitted effect of over 55% in size
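Growth kinetics read by CellTiter-Glo luminescence after ≥48 hr at 37 °C. Cells: DT40 Tdp1-/- stably carrying human TDP1, 400 per well, compound exposure in the absence of CPT (DMSO vehicle).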
HT1080NT lethal: kills 2HG-producing HT-1080-NT fibrosarcoma cells; HT-1080-NT fibrosarcoma viability, CellTiter-Glo ATP luminescence, 48 h; 360,000 tested, 1.6% active; Potency, µM (titrated, usually from 46.1 µM), without a hit: top-dose activity, negative = less viability, most hits filed as cytotoxic; AID 686970;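 note: NT is the 2HG producing partner of a matched IDH1 knockdown line; potency is the fitted concentration of half-maximal effect; 0% = DMSO-treated cells and -100% = media-only wells without cells; nearly all actives have a fitted effect of over 55% in size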
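Viability by CellTiter-Glo luminescence after 48 h compound exposure at 37C of HT-1080-NT cells (750/well, RPMI, 5% FBS). % activity scaled between DMSO wells and medium-only wells, then curve-fitted and categorized by curve class.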
TDP1 cell CPT: DT40-hTDP1 cell growth loss with CPT | chicken DT40 Tdp1-/-;hTDP1 cells + 20 nM CPT, ATP luminescence, 48 h | Potency, µM (highest dose often 46.2 µM), for inactives: at the highest dose activity change, negative = growth inhibition, usual class: inhibitors | 420,000 tested, 12% active | AID 686979; note: potency is the fitted concentration of half-maximal effect; nearly all actives have a fitted effect of over 55% in size
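Cell growth measured by CellTiter-Glo luminescence after a minimum 48 h, 37 C compound exposure with 20 nM CPT in Tdp1-knockout DT40 cells stably expressing hTDP1, seeded 400/well; qHTS titration format.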
Numbers without * were called inactive; ? = inconclusive; nt = not tested or not shown; [ ] = another dose, or the depositor's remark. The list is not random: actives were taken first. Their share in the collection is about 19%. Unless noted, calls come from the whole dose curve; as a rule, active = well fitted curve in the direction sought with a large enough effect; inconclusive = small, poorly fitted or top-dose-only effect, or another doubt; inactive = no such curve, though single readings can be large; an effect the other way counts as inactive or inconclusive. Unless noted, % is set by controls: 0 for no effect and ±100 for the full control effect.

SMILES	IL1B secr inh	HT1080 IDH1KD tx	ELG1 repair inh	DT40 TDP1 no CPT	HT1080NT lethal	TDP1 cell CPT
CC1COCC(C)N1C(=O)c1cccnc1 (stereo unspecified)	0	9%	nt	-24%	3%	-2%
O=C(NCCN1CCC(Cc2ccccc2)CC1)C1CCN(S(=O)(=O)N2CCC3(CC2)OCCO3)CC1	-2	-15%	-6%	18µM*	-4%	15µM*
COc1cc(-c2nc3ccc(C)cn3c2Nc2ccc3c(c2)OCCO3)ccc1O	?	?	8%	?	?	?
CN(C)c1ccc(-c2cncnc2N(C)Cc2ccco2)cc1	nt	nt	nt	-16%	nt	?
COc1ccccc1N1CCN(C(=O)c2coc(=O)c(Br)c2)CC1	14	3%	-6%	7.3µM*	-13%	3.3µM*
O=C(Nc1ccccc1)N1CCc2c([nH]c3ccccc23)C1C(F)(F)F (stereo unspecified)	-93*	-14%	?	?	?	11%
CCC(=O)Oc1ccc(C(=O)Nc2ccc([N+](=O)[O-])cc2)cc1	?	-10%	?	?	1%	?
CCOC(=O)c1cc(S(=O)(=O)N2CCN(c3ccc(C)cc3C)CC2)[nH]n1	nt	nt	nt	21µM*	nt	9.2µM*
CCOc1ccc(NC(=O)c2ccc3c(c2)CCN3S(=O)(=O)CC)cc1	nt	nt	nt	?	nt	-11%
CCN(C(=O)COC(=O)COc1ccc(Cl)c(C)c1)C1CCS(=O)(=O)C1 (stereo unspecified)	13	4%	0%	19%	9%	-2%
COc1ccc2cc(C(=O)C3CCCN(Cc4cccc(C)n4)C3)ccc2c1 (stereo unspecified)	-109*	23µM*	?	8.2µM*	?	2.6µM*
Cc1ccc(S(=O)(=O)CCC(=O)N2CCN(c3nc4c(C)c(Cl)ccc4s3)CC2)cc1	nt	nt	nt	3.3µM*	nt	2.6µM*
O=C(CSc1nnnn1C1CCCCC1)Nc1nc2c(s1)CCCC2	13	0%	nt	21µM*	0%	15µM*
COc1ccc(Cl)cc1NC(=S)Nc1cccnc1	14	11%	3%	-10%	11%	-5%
CC12C(=O)N(c3nccs3)C(=O)C1(C)C1CCC2O1 (stereo unspecified)	-1	-15%	nt	-6%	-15%	-13%
COc1ccc(NC(=O)C(=O)NCC(c2cccnc2)N2CCc3ccccc32)cc1OC (stereo unspecified)	nt	nt	nt	21µM*	nt	?
CC1Cc2ccccc2N1C(=O)CN1CCC(n2nnc3cc(C(F)(F)F)ccc32)CC1 (stereo unspecified)	-58*	-30%	21µM*	23µM*	-28%	?
CC(C)Cc1ccc(C(C)C(N)=NCCc2ccccc2)cc1 (stereo unspecified)	-91*	18µM*	?	21µM*	16µM*	?
CCOc1ccc(S(=O)(=O)Nc2ccc(C(=O)N3CCCC3)cc2)cc1	-10	-2%	3%	-3%	0%	-10%
O=C(NCCc1ccccn1)c1ccc(OC2CCN(CCc3ccccc3)CC2)cc1	-11	1%	?	-4%	-1%	-14%
CN(CC(=O)Nc1ccccc1Br)C(=O)c1cccc(S(=O)(=O)N2CCc3ccccc32)c1	-19	-19%	nt	?	-5%	?
CCCOc1ccc([N+](=O)[O-])cc1C1NC(=S)NC(c2ccccc2)=C1C(=O)OCC (stereo unspecified)	-29	-9%	-12%	21µM*	-16%	?
COc1ccc(NC(=O)CN(C)C(=O)c2ccc(NS(=O)(=O)c3ccc4[nH]c(=O)[nH]c4c3)cc2)cc1	5	12%	?	5%	5%	8%
CC(=O)c1ccc(NC(=O)CSc2nnc(-c3ccncc3)n2-c2ccccc2)cc1	nt	nt	nt	1%	nt	-10%
CN1CCN(c2ncc3nc(-c4cccs4)c(=O)n(CCC#N)c3n2)CC1	nt	nt	nt	?	nt	-88%
SMILES	IL1B secr inh	HT1080 IDH1KD tx	ELG1 repair inh	DT40 TDP1 no CPT	HT1080NT lethal	TDP1 cell CPT
COCC(=O)N1CCC(Oc2ccc(C(=O)NC(C)c3csc(C)n3)cc2)CC1 (stereo unspecified)	0	2%	2%	22%	12%	2%
Oc1c(CN2CCN(c3ccccn3)CC2)cc(Cl)c2cccnc12	1	?	?	3.7µM*	?	4.6µM*
O=C(CSc1c2c(nc3ccc(Cl)cc13)CCCC2)NCc1ccccc1Cl	nt	nt	nt	23µM*	nt	15µM*
CC(C)CN(Cc1cc(=O)oc2cc3c(cc12)CCCC3)CC(C)C	2	5%	?	21µM*	-3%	?
COc1ccc(NC(=O)C(=O)NCC2(c3ccc(OC)c(OC)c3)CCCC2)cc1	nt	nt	nt	?	nt	-28%
COc1ccc(-c2nn3c(=O)cc(CN4CCN(C(=O)c5ccc(C(C)(C)C)cc5)CC4)nc3s2)cc1	nt	nt	nt	2.9µM*	nt	3.3µM*
C=CCSc1nnc(-c2ccncc2)n1-c1ccc(OCC)cc1	8	10%	8%	-14%	-16%	-9%
O=Cc1cc2ccccc2cc1O	nt	nt	nt	-26%	nt	?
CCOC(=O)c1cc2sccc2n1CC(=O)N1c2ccccc2CC1C (stereo unspecified)	-18	0%	16%	21µM*	14%	18µM*
CC(=O)Nc1c(Cl)cc2c(c1Cl)Cc1cc(N)ccc1-2	-16	-5%	nt	?	0%	-7%
O=C(Nc1ccc2ncccc2c1)Nc1ccc2ncccc2c1	nt	9%	?	8.2µM*	6%	21µM*
Cc1coc2cc3oc(=O)c(CC(=O)NCc4ccccc4)c(C)c3cc12	nt	nt	nt	5.2µM*	nt	5.8µM*
Cc1cccc(-c2c3c(=O)n(C)c(=O)n(C)c3c3cnc4ccccc4n23)c1	nt	nt	nt	?	nt	-12%
CNC(=O)c1c(NC(=O)CS(=O)(=O)c2ccccc2)sc(C)c1C	-17	-4%	6%	-28%	3%	-9%
